PubChem BioAssay (EPA / NIEHS)
Where “and” joins values, the source holds several entries; their conditions need not be identical. Equal values may be shown once. Records with an inconclusive call do not appear. More than one record can exist for a structure, and the calls need not agree. Calls of active or inactive are those of the source. The calls were made as follows, unless noted: active = hit-call score of the fitted dose curve at least 0.9, where 1 is the maximum; inactive = score below 0.9.

Legend:
[1] = molecular target: Estrogen receptor (Homo sapiens) (UniProt P03372); assay: CCTE_Deisenroth_AIME_384WELL_LUC_Active: CCTE's 384-well Estrogen Receptor Transactivation Assay with AIME metabolic competence (ERTA luciferase; metabolism positive), Deisenroth Lab (AID 2284030; active = hit-call score of the fitted dose curve at least 0.9, where 1 is the maximum)
Method in brief: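 Estrogenic luciferase signal in VM7Luc4E2 cells is measured at 24 hour, after chemicals have been preconditioned 2 hours with PB/BNF-induced rat hepatic S9 in alginate. Gain of signal is fitted relative to 17beta-estradiol, across 0.002 - 200 uM.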

[2] = CCTE_Deisenroth_AIME_384WELL_CTox_Active: Cytotoxicity Assessment (CTOX) in CCTE's 384-well Estrogen Receptor Transactivation Assay with AIME metabolic competence (metabolism positive), Deisenroth Lab (AID 2284037; active = hit-call score of the fitted dose curve at least 0.9, where 1 is the maximum;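 also: chemicals first conditioned 2 h by alginate-bound induced rat liver S9 before cells; activity means signal loss indicating cell death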)
Method in brief: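 Chemicals pre-incubated 2 hours with alginate-immobilised phenobarbital/beta-naphthoflavone-induced male Sprague Dawley rat liver S9, then conditioned medium applied 24 hour to VM7Luc4E2 cells. Viability by fluorogenic protease substrate; 10-point series 0.002 - 200 uM.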

[3] = molecular target: Estrogen receptor (Homo sapiens) (UniProt P03372); assay: CCTE_Deisenroth_AIME_384WELL_LUC_Inactive: CCTE's 384-well Estrogen Receptor Transactivation Assay without AIME metabolic competence (ERTA luciferase; metabolism negative), Deisenroth Lab (AID 2284038; active = hit-call score of the fitted dose curve at least 0.9, where 1 is the maximum;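 also: VM7Luc4E2 breast cells given medium preincubated 2 h with S9-free microspheres; hits raise estrogen receptor luciferase signal so potencies reflect agonists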)
Method in brief: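 VM7Luc4E2 ER transactivation, luciferase bioluminescence after 24 h, using medium pre-incubated 2 h with S9-free alginate microspheres. Concentrations 0.002–200 uM; gain of signal fitted relative to 17beta-estradiol.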

[4] = CCTE_Deisenroth_AIME_384WELL_CTox_Inactive: Cytotoxicity Assessment (CTOX) in CCTE's 384-well Estrogen Receptor Transactivation Assay without AIME metabolic competence (metabolism negative), Deisenroth Lab (AID 2284039; active = hit-call score of the fitted dose curve at least 0.9, where 1 is the maximum;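 also: cell viability via live-cell protease substrate cleaved to fluorescent probe; cells exposed 24 h to medium preincubated 2 h with alginate-water beads without S9; loss of fluorescence signal means loss of viability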)
Method in brief: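 Fluorescent protease-substrate viability readout after 24 h exposure of VM7Luc4E2 cells to conditioned medium. Chemicals (0.002–200 uM) first sat 2 h over alginate-water beads, no S9. Data fitted bidirectionally, loss of signal meaning viability loss.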

[5] = molecular target: Estrogen receptor (Homo sapiens) (UniProt P03372); assay: CCTE_Deisenroth_AIME_384WELL_LUC_Shift: CCTE's 384-well Estrogen Receptor Transactivation Assay with AIME metabolic competence data shift (ERTA luciferase; difference in metabolism positive and negative), Deisenroth Lab (AID 2284041);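 also: shift is response with S9 minus without S9 so positive means metabolism raised ER signal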
Method in brief: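 Chemicals (0.002–200 uM, 10 points) pre-incubated 2 h with alginate-encapsulated induced male Sprague Dawley rat liver S9 or S9-free, then medium applied 24 h to VM7Luc4E2 cells; luciferase. Endpoint is per-concentration difference, S9-positive minus negative.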

[6] = CCTE_Shafer_MEA_acute_per_network_burst_electrodes_number_mean: CCTE's Neural Acute Assay for Mean Number of Electrodes in a Network Burst, Shafer Lab (AID 2284021);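 also: curves fitted for decreases only so hits reduce electrodes per burst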
Method in brief: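 Percent change from baseline in average electrode count per network burst, rat cortical cultures on 48-well MEAs; 40-min recordings each side of exposure, DIV 13 or 15; threshold 8x rms noise; DMSO as negative control.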

[7] = CCTE_Shafer_MEA_acute_network_burst_percentage: CCTE's Neural Acute Assay for Percentage of Network Bursts, Shafer Lab (AID 2284022);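 also: curves fitted for loss so actives lower network burst percentage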
Method in brief: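 On DIV 13 or 15, at least three wells of rat cortical neurons per compound are dosed at 0.03-40 uM. Spontaneous firing is detected at 8x rms noise for 40 min before and after dosing at 37 C. The percent change in network-burst spike share is reported.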

[8] = CCTE_Shafer_MEA_acute_cross_correlation_area: CCTE's Neural Acute Assay for Area of Cross Correlation, Shafer Lab (AID 2284024);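 also: area under pooled inter-electrode spike cross-correlation near zero lag as percent change from own baseline; curves fitted for loss of cross-correlation area so actives lower synchrony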
Method in brief: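 Extracellular recordings from cultured rat cortical neurons measure network synchrony as cross-correlation area; each well's post-compound value (0.03-40 uM, 40 min) is compared with its own 40 min baseline to give percent change.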

[9] = CCTE_Shafer_MEA_acute_cross_correlation_HWHM: CCTE's Neural Acute Assay for Cross Correlation at Half Width at Half Maximum, Shafer Lab (AID 2284026);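 also: percent change per well from pre-dose baseline in spike cross-correlogram half width; hits are a decrease in cross-correlogram half width relative to DMSO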
Method in brief: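 Percent change in cross-correlogram half width at half maximum, narrower meaning more synchrony, was derived per well from paired 40-min recordings before and during exposure to 0.03-40 uM compound in rat cortical cultures at 37 C.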

[10] = CCTE_Shafer_MEA_acute_synchrony_index: CCTE's Neural Acute Assay for Synchrony, Shafer Lab (AID 2284027);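 also: network synchrony index of spontaneous spiking in primary rat cortical neurons on MEAs; fitted for loss of signal so actives lower synchrony relative to DMSO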
Method in brief: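 Plates equilibrated 20 min at 37 C, baseline recorded 40 min, compound (0.03-40 uM) added, then 40 min more recorded. Cells: primary rat cortical neurons, DIV 13 or 15. Per-well synchrony index change analysed in negative direction against DMSO.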

[11] = CCTE_Shafer_MEA_dev_firing_rate_mean: CCTE's Neural Network Formation Assay for Mean Firing Rate, Shafer Lab (AID 2284031);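 as to AC50: curve fitted for loss of firing so AC50 reflects decreased mean firing rate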
Method in brief: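 Steps: seed rat cortical cells (1.5 x 10^5/well) with laminin on PEI-coated MEA; dose day 0; record DIV 5/7/9/12, full media and compound exchange after DIV 5 and 9 recordings; compute well-mean firing rate AUC.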

[12] = CCTE_Shafer_MEA_dev_per_burst_spike_percent: CCTE's Neural Network Formation Assay for Percent of Spikes in a Burst, Shafer Lab (AID 2284032);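 as to AC50: fitted as a decrease in burst spike percentage below DMSO baseline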
Method in brief: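 Value is trapezoidal AUC over recordings on days 5, 7, 9 and 12 of the well-mean fraction of spikes falling in single-electrode bursts; rat cortical cultures exposed continuously from plating, treatment renewed DIV 5 and 9, fitted downward against DMSO.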

[13] = CCTE_Shafer_MEA_dev_active_electrodes_number: CCTE's Neural Network Formation Assay for Number of Active Electrodes, Shafer Lab (AID 2284040; active = hit-call score of the fitted dose curve at least 0.9, where 1 is the maximum;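 as to AC50: potency for loss of active electrodes versus DMSO so lower counts are hits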)
Method in brief: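 Counts electrodes per well firing at least 5 spikes/min, recorded on days 5, 7, 9 and 12 in rat cortical cultures dosed continuously from plating (treatment refreshed DIV 5, 9). Value is the area under the curve over recordings, fitted downward relative to DMSO.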

[14] = CCTE_Shafer_MEA_dev_burst_rate: CCTE's Neural Network Formation Assay for Burst Rate, Shafer Lab (AID 2284042);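 as to AC50: potency for loss of burst rate below DMSO control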
Method in brief: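 Exposure ran continuously over 12 days of network development in rat cortical cultures, with compound refreshed during full media changes on DIV 5 and 9. Single-electrode bursts per recording time, well-mean over active electrodes, trapezoidal AUC across days 5–12, fitted downward relative to DMSO.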

[15] = CCTE_Shafer_MEA_dev_bursting_electrodes_number: CCTE's Neural Network Formation Assay for Number of Bursting Electrodes, Shafer Lab (AID 2284043; active = hit-call score of the fitted dose curve at least 0.9, where 1 is the maximum;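 also: potency is for loss of bursting electrodes relative to DMSO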)
Method in brief: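 Rat cortical primary neurons, 48-well MEA, 16 electrodes/well; dosing DIV 0–12, re-dosed with full media change DIV 5, 9. Recordings DIV 5/7/9/12, AxIS adaptive spike detector; bursting electrode = ≥1 burst/2 min. AUC across days; loss of signal vs DMSO.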

[16] = CCTE_Shafer_MEA_dev_per_burst_interspike_interval: CCTE's Neural Network Formation Assay for Burst Interspike Interval, Shafer Lab (AID 2284044);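 as to AC50: potency for a decrease of within-burst interspike interval below DMSO level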
Method in brief: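 Spontaneous activity of maturing rat cortical networks is recorded on DIV 5, 7, 9 and 12 under chronic compound exposure beginning at plating. Endpoint: burst interspike interval well-mean, collapsed into trapezoidal AUC and fitted in the negative direction relative to DMSO.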

[17] = CCTE_Shafer_MEA_dev_burst_duration_mean: CCTE's Neural Network Formation Assay for Mean Burst Duration, Shafer Lab (AID 2284045)
Method in brief: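 Rat cortical cultures, 1.5 x 10^5 cells/well with laminin drop; continuous dosing days 0–12, media plus treatment refreshed DIV 5, 9. AxIS adaptive spike detection; mean single-electrode burst duration, AUC over four recordings, negative direction vs DMSO.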

[18] = CCTE_Shafer_MEA_dev_interburst_interval_mean: CCTE's Neural Network Formation Assay for Mean Interburst Interval, Shafer Lab (AID 2284046);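 also: well-mean interburst interval of bursting electrodes as AUC over four recording days; curve fitted for decrease in interburst interval relative to DMSO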
Method in brief: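 Primary rat cortical neurons on PEI-coated 48-well MEA plates (laminin added with cells at plating) (16 electrodes/well), exposed from plating day 0 with renewal at DIV 5 and 9. Mean inter-burst interval averaged over bursting electrodes, AUC across days 5, 7, 9, 12; DMSO baseline.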

[19] = CCTE_Shafer_MEA_dev_inter_network_spike_interval_mean: CCTE's Neural Network Formation Assay for Mean Inter-network Spike Interval, Shafer Lab (AID 2284047)
Method in brief: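 Mean time between consecutive network-spike peaks, recorded extracellularly (adaptive spike detection) on DIV 5, 7, 9 and 12, summarized as trapezoidal AUC. Rat cortical cultures on MEAs dosed continuously days 0–12, re-dosed at feeds; loss-of-signal fit relative to DMSO.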

[20] = CCTE_Shafer_MEA_dev_network_spike_number: CCTE's Neural Network Formation Assay for Number of Network Spikes, Shafer Lab (AID 2284048);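 also: synchronized bursts across electrodes counted on days 5 7 9 12 and integrated as AUC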;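 as to AC50: fit as a loss of signal meaning fewer network spikes than DMSO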
Method in brief: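 Rat cortical primary cultures on 48-well MEA (16 electrodes/well); continuous exposure DIV 0–12, full medium and treatment exchange DIV 5, 9. Readout: network spike count, AxIS adaptive detection, recordings DIV 5/7/9/12 collapsed to AUC; loss-of-signal fit, DMSO baseline.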

Measured: AC50

Sequence of Estrogen receptor (Homo sapiens) (P03372 whole entry, looked up): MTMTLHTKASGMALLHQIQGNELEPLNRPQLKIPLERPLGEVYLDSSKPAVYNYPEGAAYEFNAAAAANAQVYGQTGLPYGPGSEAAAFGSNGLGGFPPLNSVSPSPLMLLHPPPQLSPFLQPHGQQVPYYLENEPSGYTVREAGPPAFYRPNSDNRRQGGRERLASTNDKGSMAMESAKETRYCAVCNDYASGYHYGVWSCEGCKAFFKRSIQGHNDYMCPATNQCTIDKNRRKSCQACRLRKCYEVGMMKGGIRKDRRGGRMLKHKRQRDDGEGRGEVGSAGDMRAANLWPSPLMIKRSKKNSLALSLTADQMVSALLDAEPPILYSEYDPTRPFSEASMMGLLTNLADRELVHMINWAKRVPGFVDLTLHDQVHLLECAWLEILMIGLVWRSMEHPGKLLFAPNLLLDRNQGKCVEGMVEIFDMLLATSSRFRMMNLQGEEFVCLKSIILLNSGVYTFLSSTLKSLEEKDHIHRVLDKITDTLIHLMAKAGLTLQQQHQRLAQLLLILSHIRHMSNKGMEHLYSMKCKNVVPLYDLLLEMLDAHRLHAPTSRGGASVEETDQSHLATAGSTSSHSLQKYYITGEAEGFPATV

CCN(CC)c1ccccc1
inactive: [1] | [2] | [3] | [4] | [5]

CCCCN(CCCC)N=O
active: [3] 85.5 µM | [5] 77.6 µM
inactive: [1] | [2] | [4]

CC(Cl)(Cl)C(=O)O
inactive: [6] | [7] | [8] | [9] | [10] | [1] | [3] | [5]

CCOC(=O)c1ccccc1C(=O)OCC
inactive: [1] | [2] | [3] | [4]
active: [5] 45.2 µM

CCCCN(CC)C(=O)SCCC
inactive: [1] | [2] | [3] | [4] | [5]

CCCCc1ccccc1
inactive: [1] | [2] | [3] | [4] | [5]

ClC1=C(Cl)C2(Cl)C3C(Cl)C(Cl)CC3C1(Cl)C2(Cl)Cl (stereo unspecified)
inactive: [6] | [8] | [17] | [19]
active: [7] 33.8 µM | [9] 4.29 µM | [10] 0.283 µM | [11] 4.35 µM | [12] 6.7 µM | [13] 5.54 µM | [14] 7.48 µM | [15] 7.54 µM | [16] 3.93 µM | [18] 7.68 µM | [20] 1.98 µM

c1ccc2c(c1)Nc1ccccc1S2
active: [6] 7.45 µM | [7] 20 µM | [9] 36.9 µM | [10] 20 µM | [1] 41.3 µM | [3] 27.7 µM
inactive: [8] | [2] | [4] | [5]

CCOc1ccc(C(C)(C)COCc2cccc(Oc3ccccc3)c2)cc1
inactive: [6] | [8] | [9] | [14] | [17] | [19] | [20]
active: [7] 23.8 µM | [10] 28.1 µM | [11] 5.99 µM | [12] 10 µM | [13] 10 µM | [15] 8.06 µM | [16] 14 µM | [18] 18 µM

Cc1ccc(N)cc1N
inactive: [6] | [7] | [8] | [9] | [10]

CCOP(=S)(Oc1ccc([N+](=O)[O-])cc1)c1ccccc1 (stereo unspecified)
active: [1] 19.6 µM | [3] 15.5 µM
inactive: [6] | [7] | [8] | [9] | [10] | [4] | [5]

CC(C)(C)c1ccccc1OP(=O)(Oc1ccccc1)Oc1ccccc1
active: [6] 5 µM | [7] 7.61 µM | [9] 8.14 µM | [10] 6.97 µM | [12] 26.2 µM | [13] 24.3 µM | [15] 16.4 µM and 26.8 µM
inactive: [8] | [11] | [12] | [13] | [14] | [16] | [17] | [18] | [19] | [20]

CCC(C)(C)c1ccc(O)cc1
inactive: [7] | [8]
active: [9] 9.35 µM | [10] 8.24 µM | [1] 7.31 µM | [3] 1.52 µM | [5] 0.0296 µM
